Screening results from PubChem.
Cruzain inh noDet: blocks cruzain activity in detergent-free assay; purified cruzain, Z-FR-AMC fluorescence, no detergent; Potency, µM, without a hit: max response, negative = inhibition, most hits filed as inhibitors; 200,000 compounds, 2.3% hits;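 further: plate controls were enzyme without inhibitor for no effect and buffer without enzyme for full effect; nearly all actives have a fitted effect of over 40% in size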
Target sequence (P25779 123-467 limits assumed): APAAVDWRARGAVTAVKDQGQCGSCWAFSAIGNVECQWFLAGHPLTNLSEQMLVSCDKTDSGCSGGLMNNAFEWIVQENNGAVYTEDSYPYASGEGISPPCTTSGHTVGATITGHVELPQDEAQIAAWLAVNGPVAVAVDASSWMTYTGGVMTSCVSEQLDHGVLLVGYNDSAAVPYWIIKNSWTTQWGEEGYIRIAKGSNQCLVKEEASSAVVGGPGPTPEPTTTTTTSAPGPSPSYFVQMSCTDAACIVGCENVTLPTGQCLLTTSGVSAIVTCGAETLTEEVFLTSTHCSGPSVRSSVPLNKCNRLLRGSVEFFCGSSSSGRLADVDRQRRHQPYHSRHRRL
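Detergent-free condition (0.00005% Triton X-100) in acetate buffer pH 5.5 with DTT. 1.5 nM enzyme and compound were pre-mixed 15 min, then 2 uM Z-FR-AMC substrate added; reaction progress from fluorescence change between first and third reads (60 s).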
Cruzain inh Det: inhibitors of Trypanosoma cruzi cruzain with detergent; P25779; purified cruzain, Z-FR-AMC fluorescence, 0.01% Triton; Potency, µM, for inactives: max response, negative = inhibition, actives largely listed as inhibitors; 200,000 compounds, 0.43% hits;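 further: plate controls were neutral wells for no effect and buffer without enzyme for full effect; nearly all actives have a fitted effect of over 40% in size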
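Detergent-containing arm of a paired screen for aggregation-based inhibition: 0.01% Triton X-100 present. Cruzain at 1.5 nM cleaved 2 uM Z-FR-AMC at pH 5.5 with 5 mM DTT; AMC fluorescence gain over 60 s measured activity.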
Starred values were filed as active, the others as inactive; u = inconclusive. Shown are actives, neighbours in structure and some others; about 2.5% of the full set was active somewhere. The call rests on the fitted dose curve; in most records, active means well fitted curve in the direction sought with a large enough effect; inconclusive means small, poorly fitted or top-dose-only effect, or another doubt; inactive means no such curve, though single readings can be large; an effect the other way counts as inactive or inconclusive. Potency means the concentration at half of the fitted maximal effect.

SMILES | Cruzain inh noDet | Cruzain inh Det
COc1ccc(Nc2nc(-c3sc(NC(C)=O)nc3C)cs2)cc1 | 5.2% | -3.1%
O=C(c1cnc(N2CCOCC2)c2ccccc12)N1CCN(c2ccc(F)cc2)CC1 | u | -4.6%
COc1ccc(-c2cccc(-c3cc(=O)oc4cc5c(cc34)OCO5)c2)cc1 | u | 4.0%
CN1/C(=C\C(=S)NC(=O)c2ccccc2Cl)C(C)(C)c2ccccc21 | 31.6µM* | 25.1µM*
O=C(N/N=C/C=C/c1ccccc1)c1ccccc1Br | 0.3% | -2.9%
Fc1ccc(Nc2nc(N3CCOCC3)c3ccccc3n2)cc1 | 15.8µM* | u
N#Cc1cccc(-n2c(-c3ccccc3)nnc2-c2ccccc2)c1C#N | u | -8.5%
Brc1ccccc1-c1nnc(CSc2nncn2-c2ccccc2)o1 | -7.8% | 1.6%
N#CC1=C2SCN(Cc3ccco3)CN2C(=O)CC1c1c(F)cccc1Cl (stereo unspecified) | 20µM* | u
CCCS(=O)(=O)Nc1cc(-c2cn3cccc(C)c3n2)ccc1C | -0.4% | 0.4%
COc1ccc(NC(=O)CN2CCN(S(=O)(=O)c3ccc(Br)cc3)CC2)cc1 | 11.6% | -2.4%
Cc1ccc(-n2c(C)cc(/C=N/NC(=O)c3ccncc3)c2C)cc1 | -4.6% | -6.6%
O=C(Nc1cccc(Cl)c1)Nc1nnc(CSCCOc2ccc(Cl)cc2)s1 | u | -3.8%
O=c1[nH]c(CN2CCN(c3ccccc3)CC2)nc2scc(-c3ccccc3)c12 | u | -3.5%
O=C(CNC(=O)c1ccc(Cl)cc1)OCc1nc2ccccc2s1 | 15.8µM* | 14.1µM*
COc1ccc(-c2noc(C3CC(=O)N(c4ccc(C)c(F)c4)C3)n2)c(OC)c1 (stereo unspecified) | u | -8.6%
C/C(=N\NC(=O)c1ccc(C)cc1C)c1ccc2c(c1)Nc1ccccc1S2 | u | -1.5%
CCOC(=O)c1c(C)[nH]c(C(=O)COC(=O)CCS(=O)(=O)c2ccc(C)cc2)c1C | 1.3% | u
O=C(NC(=S)Nc1ccccc1N1CCOCC1)c1ccc(-c2cccc(Cl)c2)o1 | u | -0.8%
CC(C)c1cnc2c(c1SCC(=O)NCc1ccccc1)c(=O)n(C)c(=O)n2C | -11.1% | 1.6%
CCSc1nc2c([nH]c3ccccc32)c(=O)n1C | 12.6µM* | 4.4%
Cc1ccc(-n2nnc(-c3nsc(NC(=O)c4ccccc4C)n3)c2C)cc1Cl | -4.9% | -1.5%
COC(=O)c1ccc2c(=O)n(CCCCCC(=O)N3CCN(c4cc(Cl)ccc4C)CC3)c(=O)[nH]c2c1 | 3.6% | -0.7%
CCOc1ccc(NC(=O)N2CCN(S(=O)(=O)c3ccc4c(ccn4C)c3)CC2)cc1 | -28.4% | -3.3%
O=C(/C=C/c1cccc([N+](=O)[O-])c1)Nc1ccc(NC(=O)c2cccs2)cc1 | 20µM* | -8.2%
SMILES | Cruzain inh noDet | Cruzain inh Det
COc1cc(Nc2nc3ccccc3c3nnc(C)n23)cc(OC)c1 | u | -10.5%
O=C(Nc1ncc(Cc2ccc(SC(F)F)cc2)s1)c1ccc(OC(F)F)cc1 | 20µM* | -2.9%
O=C(CC12CC3CC(C1)CC(CC(=O)NC1=NCCS1)(C3)C2)NC1=NCCS1 | 25.1µM* | -7.3%
COC(=O)c1c(NC(=O)c2cc3nc(-c4ccc(Br)cc4)cc(C(F)(F)F)n3n2)sc2c1CCCC2 | -1.7% | 3.1%
COc1ccc(Cl)cc1NC(=O)CSc1nc(-c2ccccc2)c2ccccc2n1 | -9.8% | 2.3%
COc1cccc(NC(=O)/C(C#N)=C\c2cn(Cc3ccc(C)cc3)c3ccccc23)c1 | 7.94µM* | -2.1%
COc1ccc(-n2c(-c3ccc(C)cc3)cc3c2CC(C)(C)CC3=O)c(OC)c1 | -8.1% | -2.7%
Cc1ccc(-n2cc(C(=O)OCc3ccc(Cl)cc3)c3ccccc3c2=O)cc1 | -7.1% | -0.8%
COc1ccc(C)cc1NC(=O)Nc1ccc(Br)cn1 | 25.1µM* | 2.5%
CCNc1ccc(C(=O)OCC(=O)c2cc(C)n(Cc3ccc4c(c3)OCO4)c2C)cc1[N+](=O)[O-] | 15.8µM* | -2.7%
Cc1cc(C(=O)COC(=O)c2ccc(O)cc2)c(C)n1CC1COc2ccccc2O1 (stereo unspecified) | 25.1µM* | -4.1%
CC1CCN(S(=O)(=O)N2CCC(C(=O)NCc3ccccc3Cl)CC2)CC1 | -15.5% | 0.9%
CCOC(=O)Cc1cc(=O)n(-c2nc3ccccc3s2)[nH]1 | u | 17.8µM*
Cc1ccc(C(=O)NCC(=O)OCC(=O)Nc2ncc(C(F)(F)F)cc2Cl)cc1 | 6.31µM* | 7.08µM*
N#C/C(=C/c1cn(Cc2ccc(F)cc2)c2ccccc12)C(=O)Nc1cccc(Cl)c1 | 7.94µM* | -2.9%
COc1ccccc1C(=O)NC(=S)/C=C1/N(C)c2ccccc2C1(C)C | 25.1µM* | 14.1µM*
COc1ccc(C(=O)NCCc2sc(-c3cccc(F)c3)nc2C)cc1 | -10.8% | -11.6%
O=C(COC(=O)CCCNC(=O)c1ccc(Cl)cc1)Nc1cc(Cl)c(Cl)cc1Cl | -3.8% | -11.9%
COc1ccc(/C=C(/CC(=O)Nc2ccccc2)c2nc3ccccc3s2)cc1 | u | -6.5%
Cc1cccc(NC(=O)CSc2nnc(-c3cccs3)o2)c1 | -4.6% | 0.2%
CC(C)c1ccc(NC(=O)c2cc(S(=O)(=O)NCc3ccccc3Cl)ccc2F)cc1 | -0.2% | -0.1%
CN1/C(=C\C(=O)Nc2ccc(Cl)cc2)C(C)(C)c2ccccc21 | -1.7% | -8.7%
CCCCn1cnc2cc(NCc3ccccc3Cl)ccc21 | -18.2% | -21.4%
Fc1ccc(Nc2nc(SCc3ccccc3F)nc3ccccc23)cc1 | -8.1% | -4.5%
COc1ccc(C(=O)NCC(c2ccc(N(C)C)cc2)N2CCc3ccccc32)cc1 (stereo unspecified) | 12.6µM* | u
SMILES | Cruzain inh noDet | Cruzain inh Det
CC(=O)c1cccc(NC(=O)Cc2ccc(NC(=O)N3CCCCc4ccccc43)cc2)c1 | u | -8.3%
CCCCOC(=O)c1ccc(NC(=O)Cc2coc3c(C)c(C)ccc23)cc1 | -11.7% | -5.8%
CN1C(=O)C(/C(N)=N/NC(=O)c2ccccc2)C2CC1(C)Oc1ccccc12 (stereo unspecified) | -1.7% | -2.3%
Cc1ccc(-c2nc3cc(NC(=O)c4cc(Br)ccc4Cl)ccc3o2)cc1 | -26.3% | -0.7%
Cc1ccc(C2c3cccn3CCN2S(=O)(=O)c2ccc([N+](=O)[O-])cc2)cc1 (stereo unspecified) | 31.6µM* | -6.0%
O=C(Nc1ccccc1Cl)N1CCC2(CC1)Oc1ccccc1C(=O)N2Cc1ccc(F)cc1 | -8.5% | -5.2%
Cc1cccc(-n2c(N)cc(=O)nc2SCC(=O)Nc2nnc(C)s2)c1 | 25.1µM* | u
COC(=O)c1c(SC)nc2ccccc2c1OCc1ccccc1C | -14.6% | -1.3%
O=C(Nc1nc(-c2ccc(S(=O)(=O)N3CCCCCC3)cc2)cs1)c1ccccc1 | 10µM* | -3.3%
CSCCC(NC(=O)c1ccccc1)C(=O)OCC(=O)Nc1ccc(C)c(Cl)c1 (stereo unspecified) | -14.3% | 14.1µM*
O=C(OCC(=O)N1CCc2ccccc21)c1cccc(S(=O)(=O)N2CCCc3ccccc32)c1 | u | 2.9%
O=C(NCCc1ccc(Cl)cc1)c1ccc2c(c1)N(Cc1ccccc1)CCS2 | -24.3% | -5.0%
O=C(NC(=S)Nc1ccccc1N1CCCC1)c1ccc([N+](=O)[O-])cc1 | u | -5.5%
COc1ccc(/C=C(/CC(=O)NCc2ccc(Cl)cc2)c2nc3ccccc3s2)cc1 | 31.6µM* | -6.3%
Cc1ccc2c(CC(=O)N(Cc3ccc(N(C)C)cc3)Cc3ccco3)coc2c1C | -24.3% | -8.2%
CCCC(=O)Nc1ccc(Nc2ccccc2)cc1 | 13.0% | -4.0%
Cn1c(N)c(C(=O)COC(=O)c2cc(-c3ccccc3)nc3ccccc23)c(=O)n(C)c1=O | u | 0.1%
